High-throughput results from PubChem.
Sampled rows, rich in hits. Any-hit rate of the full collection: about 19%.
TGFb inhibitor: inhibitors of TGF-b signaling; HepG2 CAGA-GFP TGF-b/SMAD3 reporter, GFP fluorescence, 18 h; TGF-beta stimulated, 500 pg/mL final; Potency, µM (series often up to 46.1 µM), inactives show at the top dose activity, negative = inhibition, hits mostly inhibitors; actives 1.2% (n = 410,000); AID 588855; also: potency is read from the fitted curve at half-maximal effect; % is scaled to controls: 0 for no effect and ±100 for the full control effect; nearly all actives have a fitted effect of over 65% in size
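Inhibition was scored as loss of TGF-beta-induced (500 pg/mL final, 18 hours, 37 degrees C) GFP in HEPG2 cells carrying a CAGA-GFP reporter, in DMEM with 1% FBS. Well GFP was summed per cell; Activity was normalised to unstimulated and stimulated DMSO wells, then concentration-response fitting.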
ASM inhibitor: blocks human secretory acid sphingomyelinase; P17405; placental ASM, HMU-PC fluorogenic substrate, 60 min; Potency, µM (titrated, usually from 57.5 µM), without a hit: at the top dose activity change, negative = inhibition, most hits filed as inhibitors; actives 0.006% (n = 340,000); also: potency is read from the fitted curve at half-maximal effect
Target sequence (P17405 47-631 limits assumed): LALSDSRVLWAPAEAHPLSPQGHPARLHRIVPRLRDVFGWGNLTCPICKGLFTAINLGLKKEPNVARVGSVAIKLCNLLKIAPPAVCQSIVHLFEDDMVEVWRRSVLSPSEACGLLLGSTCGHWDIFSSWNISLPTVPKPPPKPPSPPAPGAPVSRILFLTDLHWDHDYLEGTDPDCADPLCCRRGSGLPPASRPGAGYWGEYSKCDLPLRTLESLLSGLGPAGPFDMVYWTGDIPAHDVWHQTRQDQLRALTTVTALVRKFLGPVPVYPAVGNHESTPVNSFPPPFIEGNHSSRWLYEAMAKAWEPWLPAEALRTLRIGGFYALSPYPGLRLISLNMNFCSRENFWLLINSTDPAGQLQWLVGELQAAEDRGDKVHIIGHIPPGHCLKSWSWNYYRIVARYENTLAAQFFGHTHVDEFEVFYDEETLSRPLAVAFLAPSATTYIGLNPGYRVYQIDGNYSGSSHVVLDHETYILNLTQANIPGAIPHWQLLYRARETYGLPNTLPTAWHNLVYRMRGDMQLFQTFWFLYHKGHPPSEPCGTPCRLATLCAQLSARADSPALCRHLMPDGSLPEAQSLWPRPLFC
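HMU-PC0 cleavage (9 uM final) by human placental ASM, 60 min at 37 °C following 10 min compound exposure at RT; stopped at pH 10, fluorescence Ex 386/Em 447 nm.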
DT40 TDP1 CPT: DT40-hTDP1 cell growth loss with CPT. actives 12% (n = 420,000). AID 686979. chicken DT40 Tdp1-/-;hTDP1 cells + 20 nM CPT, ATP luminescence, 48 h. Potency, µM (titrated, usually from 46.2 µM), inactives show at the highest dose activity change, negative = growth inhibition, most hits filed as inhibitors; also: potency is read from the fitted curve at half-maximal effect; % is scaled to controls: 0 for no effect and ±100 for the full control effect; nearly all actives have a fitted effect of over 55% in size
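Chicken DT40 Tdp1-/- cells complemented with human TDP1, 400 cells/well, exposed to compounds plus 20 nM camptothecin for at least 48 h at 37 C; viability read as ATP content by CellTiter-Glo luminescence.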
IL1B secr inh: blocks inflammasome-driven IL-1 beta release; THP-1 LPS/ATP IL-1B secretion, AlphaLISA, 16 h; active compounds read low; activity change, % at 57.5 µM; actives 4.7% (n = 360,000); AID 743279; in the data active = activity change below about -50%; inconclusive = mostly about -30% to -49%; also: % is scaled to controls: 0 for no effect and ±100 for the full control effect
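THP-1 cells pretreated 1 hr with compounds (up to 57.5 uM final), then stimulated with LPS (250 ng/mL final) plus ATP (1.25 mM final); secreted IL-1B measured by AlphaLISA after 16 hr, decreased signal indicating inhibition.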
HepG2 viability: HepG2 cytotoxicity, counter-screen for TGF-b inhibitors. actives 0.76% (n = 410,000). HepG2 CAGA-GFP viability, ATP luminescence, 18 h. Potency, µM (titrated, usually from 46.1 µM), for the others: at the top dose activity change, negative = cytotoxicity, hits mostly cytotoxic; also: potency is read from the fitted curve at half-maximal effect
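CellTiter-Glo luminescence gave cytotoxicity after 18 hours at 37 degrees C. The cells were HepG2 CAGA-GFP in 1% FBS DMEM, stimulated with 500 pg/mL TGF-beta after compound addition. %Activity was normalised to no-cell wells (complete cell-killing) and DMSO (no toxicity), and curves were fitted and classified.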
DT40 TDP1 no CPT: qHTS for Inhibitors of human tyrosyl-DNA phosphodiesterase 1 (TDP1): qHTS in cells in absence of CPT | DT40 Tdp1-/- hTDP1 cells, no CPT, ATP luminescence, 48 h | Potency, µM (doses to about 46.2 µM), for the others: top-dose activity change, negative = growth inhibition, usual class: inhibitors | actives 15% (n = 420,000) | AID 686978, 2013; also: potency is read from the fitted curve at half-maximal effect; % is scaled to controls: 0 for no effect and ±100 for the full control effect; nearly all actives have a fitted effect of over 55% in size
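No-CPT arm: Tdp1-/-;hTDP1 DT40 cells (400/well) plus compounds, incubated ≥48 hr at 37 °C. Readout CellTiter-Glo luminescence.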
* = called active by the depositor; i = inactive; u = inconclusive; x = not tested or not shown. Unless noted, calls follow the shape of the dose curve; as a rule, active = well fitted curve in the direction sought with a large enough effect; inconclusive = small, poorly fitted or top-dose-only effect, or another doubt; inactive = no such curve, though single readings can be large; an effect the other way counts as inactive or inconclusive.

SMILES	TGFb inhibitor	ASM inhibitor	DT40 TDP1 CPT	IL1B secr inh	HepG2 viability	DT40 TDP1 no CPT
Cn1c(=O)[nH]c(=O)c2c1nc(NC1CCCCC1)n2Cc1ccccc1	-9.7%	-3.6%	u	-6.9	-0.7%	u
C[C@@H]1CCCCO[C@H](CN(C)C(=O)Nc2ccc(F)cc2)[C@@H](C)CN([C@H](C)CO)C(=O)c2cc(NC(=O)c3ccccc3)ccc2O1	-12.6%	x	u	-25.4	-21.5%	u
COc1ccc(C(=O)C=Cc2ccc(OCc3ccccc3)c(OC)c2)cc1OC	15.2%	x	7.31µM*	-90.1*	-1.3%	4.61µM*
Cc1nc2sc(C#N)c(N)c2c2c1CCCC2	u	167.8%	-30.0%	-2.2	1.4%	u
Fc1c(F)c(F)c(N/N=C/c2c[nH]c3ccccc23)c(F)c1F	u	-10.5%	u	-87.2*	-32.2%	u
CC(=O)c1ccc(NC(=O)c2nc(-c3ccccc3)n(-c3ccccc3Cl)n2)cc1	0.7%	x	25.9µM*	x	-31.7%	18.4µM*
CCOC(=O)[C@@H]1[C@H]2COc3cc(OC)ccc3[C@@H]2N2C(=O)N(c3ccc(F)cc3)C(=O)[C@]12C	-12.8%	-3.0%	-13.3%	-0.7	-102.6%	-3.8%
Cc1ccc(C)c(S(=O)(=O)c2nnn3c2nc(N2CCCCC2)c2sccc23)c1	u	x	u	x	-6.0%	u
COc1ccc(C2(c3ccc(O)cc3O)CC(c3ccccc3Cl)NC(=S)N2)cc1 (configuration not stated)	u	8.4%	u	-90.4*	-2.8%	u
Cc1ccc(CS(=O)Cc2ccc(C(=O)N3CCN(c4cccc(C)c4C)CC3)o2)cc1 (configuration not stated)	-17.7%	x	u	-22.0	-26.8%	20.6µM*
COc1ccc(/C=C/C(=O)NCC2Cc3cc(Cl)cc(-c4ncccn4)c3O2)cc1 (configuration not stated)	x	x	-5.9%	x	x	-15.4%
O=C(CSc1nc2ccccc2c(=O)n1CCCN1CCOCC1)Nc1ccc(F)c(Cl)c1	-23.5%	-12.9%	u	u	-31.9%	u
Cc1cc(C)n(CC(=O)NNC(=O)CC(C)c2ccccc2)n1 (configuration not stated)	-6.3%	1.0%	-5.8%	-5.9	-0.5%	-12.1%
Cc1ccc(C(=O)c2cn(Cc3ccc(F)cc3)c3nc(C)ccc3c2=O)cc1	-6.8%	x	16.4µM*	x	-37.1%	23.1µM*
C=CCc1ccccc1OCC(O)CN1CCOCC1 (configuration not stated)	0.0%	-3.2%	-8.2%	-14.1	-47.2%	-22.3%
Cc1ccc(S(=O)(=O)N2CCCc3cc(NC(=O)c4c(F)cccc4F)ccc32)cc1	1.8%	0.0%	u	u	-5.5%	u
Cc1ccc(N2CC(c3nc4ccccc4n3C)CC2=O)cc1C (configuration not stated)	1.4%	4.1%	-18.1%	-1.7	4.8%	u
CCOc1ccc(-c2[nH]ncc2Oc2ccccc2OCC)c(O)c1	u	-6.6%	6.51µM*	-15.4	-78.2%	u
CC(C)(Cc1ccc(O)cc1)NC(=O)c1ccccc1	20.1%	1.6%	0.2%	-15.8	-11.2%	-5.6%
CCn1c2ccccc2c2cc(NC(=O)c3cccc(OC)c3OC)ccc21	19.1%	-0.3%	8.2µM*	-26.3	-20.2%	4.11µM*
Cc1ccc(C)c(N/C(N)=N/c2nc(C)cc(C)n2)c1	-10.1%	-2.3%	20.6µM*	-110.7*	-2.3%	13µM*
CCN(CC(=O)NCc1ccc(Cl)cc1)C(=O)c1ccc(C#N)cc1	-1.1%	-2.5%	20.6µM*	0.8	-1.1%	u
COc1cc(Nc2c3c(nc4ccccc24)CCCC3)cc(OC)c1OC	-7.3%	-0.8%	u	u	-48.6%	u
Cn1cc(-c2nc3cnc(N4CCOCC4)nc3n(CCC#N)c2=O)c2ccccc21	x	x	-1.1%	x	x	22.8%
CCOc1ccc(CN2CCNC(=O)C2CC(=O)N(C)Cc2nonc2C)cc1 (configuration not stated)	-2.4%	1.1%	-2.5%	0.0	4.4%	-2.1%
SMILES	TGFb inhibitor	ASM inhibitor	DT40 TDP1 CPT	IL1B secr inh	HepG2 viability	DT40 TDP1 no CPT
COc1ccc(CCNC(=O)CCc2c(C)nc3cc(-c4ccccc4OC)nn3c2C)c(OC)c1	u	x	u	x	-27.8%	16.4µM*
COc1ccccc1N1CCN(C(=O)Cn2ncc3ccsc3c2=O)CC1	2.7%	x	x	x	-6.6%	x
CCOC(=O)c1cc(C(=O)OCC)c(=O)[nH]c1C	-10.4%	1.1%	u	5.5	-2.1%	u
COc1ccccc1/C=C/c1nc2ccccc2[nH]1	-0.1%	x	u	x	8.91µM*	14.1µM*
CCOc1ccc(S(=O)(=O)N2CCN(c3nc(-c4ccccc4)nc4ccccc34)CC2)cc1	x	x	4.9%	x	x	-16.2%
Cc1ccc(C(O)c2ncc(-c3cccc(C(F)(F)F)c3)[nH]2)cc1 (configuration not stated)	u	x	u	-11.9	-46.1%	18.4µM*
CC(C)(C)c1ccc(C(=O)Nc2nnc(C3=COCCO3)o2)cc1	-12.3%	2.2%	13µM*	-1.4	-26.4%	16.4µM*
COc1ccc([C@H]2CC(=O)C[C@@H](CCn3cc(C)nn3)O2)cc1	x	x	1.3%	42.9	x	-14.1%
Cc1ccc(C(C)(C)C)cc1S(=O)(=O)N1CCC(C(=O)N2CCN(c3ccc(O)cc3)CC2)CC1	-15.0%	-3.6%	u	-29.5	-39.3%	u
CSCc1nnc(NC(=O)c2ccc(S(=O)(=O)N(C)C)cc2)o1	0.4%	0.7%	u	-16.8	-22.3%	u
CN(C)S(=O)(=O)c1ccc(C(=O)Nc2nnc(-c3cccs3)o2)cc1	-12.5%	5.2%	13µM*	22.5	-32.4%	23.1µM*
Cc1ccc(Cl)cc1N1CCN(C(=O)c2ccc(CS(=O)Cc3ccc(Cl)cc3)o2)CC1 (configuration not stated)	u	-12.3%	13µM*	u	-18.2%	u
COc1ccc(N2CCN(C(c3ccc(C)cc3)c3nnnn3C(C)(C)C)CC2)cc1 (configuration not stated)	-3.7%	x	u	x	-29.6%	14.1µM*
COC(=O)c1ccc(Nc2nnc(-c3ccc(C)c(S(=O)(=O)NCC4CCCO4)c3)c3ccccc23)cc1 (configuration not stated)	10.3%	78.4%	23.1µM*	-63.1*	-15.3%	23.1µM*
Cn1cccc1/C=N/NC(=O)c1cc(-c2cccs2)nc2ccccc12	0.0%	-9.7%	8.2µM*	21.5	-32.6%	5.8µM*
O=c1oc(-c2ccccc2Cl)nc2ccsc12	u	-0.3%	u	47.8	-0.5%	14.6µM*
CC(C)Oc1ccc(CNC(=O)c2cccc(NC(=O)N3CCSc4ncccc43)c2)cc1	0.0%	x	u	x	-3.8%	20.6µM*
